Most compounds without a hit are left out; they make up all but 2.5% or so of the library.
Cruzain noTriton: blocks cruzain activity in detergent-free assay; purified cruzain, Z-FR-AMC fluorescence, no detergent; Potency, µM, actives largely listed as inhibitors; actives 2.3% (n = 200,000); AID 1476; further: nearly all actives have a fitted effect of over 40% in size
Target sequence (P25779 123-467 limits assumed): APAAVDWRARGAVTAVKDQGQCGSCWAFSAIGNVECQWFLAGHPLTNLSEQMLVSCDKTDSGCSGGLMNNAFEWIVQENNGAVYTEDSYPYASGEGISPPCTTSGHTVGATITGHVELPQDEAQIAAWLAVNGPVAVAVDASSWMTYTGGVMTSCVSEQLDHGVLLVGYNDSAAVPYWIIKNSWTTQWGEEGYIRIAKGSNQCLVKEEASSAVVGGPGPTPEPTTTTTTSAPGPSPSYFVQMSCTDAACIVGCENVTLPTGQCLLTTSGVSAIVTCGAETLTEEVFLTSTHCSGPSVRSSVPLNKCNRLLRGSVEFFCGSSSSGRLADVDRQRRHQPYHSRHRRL
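Purified cruzain at 1.5 nM, pre-incubated 15 min with compound at room temperature in 100 mM sodium acetate pH 5.5, 5 mM DTT, 0.00005% Triton X-100. Reaction started with 2 uM Z-FR-AMC; AMC fluorescence increase over 60 s gives rate.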
Cruzain inh Det: inhibitors of Trypanosoma cruzi cruzain with detergent | Potency, µM, actives largely listed as inhibitors | P25779 | actives 0.43% (n = 200,000) | purified cruzain, Z-FR-AMC fluorescence, 0.01% Triton; further: nearly all actives have a fitted effect of over 40% in size
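In this qHTS format, compounds are incubated with 1.5 nM cruzain for 15 min at room temperature before 2 uM Z-FR-AMC is added. Release of AMC is followed at 360/450 nm, and progress is taken as the 60 s fluorescence difference.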
Numbers stand for hits. The call rests on the fitted dose curve; in most records, active means well fitted curve in the direction sought with a large enough effect; inconclusive means small, poorly fitted or top-dose-only effect, or another doubt; inactive means no such curve, though single readings can be large; an effect the other way counts as inactive or inconclusive.

What do the screens show for `Cc1cccc(-c2cccc(-c3cc(=O)oc4cc5c(cc34)OCO5)c2)c1`?
Cruzain noTriton: 35µM; Cruzain inh Det: inactive

Results for CCCCCCCCCCCCCCCCCC(=O)OC(CC(=O)O)C[N+](C)(C)C (configuration not stated) ?
Cruzain noTriton: inconclusive; Cruzain inh Det: inactive

How did COc1cccc(-n2c(=O)c3sc4ccccc4c3n(Cc3c(F)cccc3Cl)c2=O)c1 do in these assays?
Cruzain noTriton: inactive; Cruzain inh Det: inactive

What do the screens show for `O=C(Cn1c(=O)n(-c2ccccc2Cl)c(=O)c2sc3ccccc3c21)NC1CCCC1`?
Cruzain noTriton: inactive; Cruzain inh Det: inactive

What do the screens show for `Cc1ccc(C)c(NC(=O)CCCN2C(=O)COc3ccc(C)cc32)c1`?
Cruzain noTriton: inactive; Cruzain inh Det: inactive

How did OB(O)c1ccc(Cl)s1 do in these assays?
Cruzain noTriton: inactive; Cruzain inh Det: inactive

Results for Cc1ccccc1-c1cc(Nc2ccc(F)cc2)ncn1 ?
Cruzain noTriton: inactive; Cruzain inh Det: inactive

What do the screens show for `O=C(CCN1C(=O)c2ccccc2C1=O)Nc1ccc(-c2nc3ccccc3s2)cc1`?
Cruzain noTriton: 25µM; Cruzain inh Det: inactive

What do the screens show for `O=C(NCc1ccc(Cl)cc1)c1cc2c(s1)-c1ccccc1SC2`?
Cruzain noTriton: inactive; Cruzain inh Det: inactive

How did Cc1ccc(Sc2c(C)nn(C(=O)c3ccc(Cl)cc3)c2C)cc1 do in these assays?
Cruzain noTriton: inactive; Cruzain inh Det: inactive

Results for O=C(Nc1cc(Cl)ccc1Cl)c1ccc2c(c1)N(Cc1cccc(Cl)c1)C(=O)c1ccccc1S2=O (configuration not stated) ?
Cruzain noTriton: inconclusive; Cruzain inh Det: inactive

How did CCOC(=O)c1c(NC(=O)c2ccc(C)cc2)sc2c1CCCCC2 do in these assays?
Cruzain noTriton: inactive; Cruzain inh Det: inactive

How did Cc1ccccc1-c1cc(C(=O)Nc2sc(C(=O)OC(C)C)c(C)c2C#N)c2ccccc2n1 do in these assays?
Cruzain noTriton: 10µM; Cruzain inh Det: inactive

How did CCOC(=O)C1CCCN(C(=O)Cn2ncc3c(C)n(Cc4ccccc4F)c(C)c3c2=O)C1 (configuration not stated) do in these assays?
Cruzain noTriton: inactive; Cruzain inh Det: inactive

Results for COc1ccc(-c2cc(C(=O)Nc3sc4c(c3C(N)=O)CCC(C)C4)no2)cc1 (configuration not stated) ?
Cruzain noTriton: inactive; Cruzain inh Det: inactive

What do the screens show for `CCOc1ccc(CNC(=O)CN2C(=O)CSc3c2c(C)nn3-c2ccccc2)cc1`?
Cruzain noTriton: inactive; Cruzain inh Det: inactive

What do the screens show for `COc1cccc(Cn2c(=O)c(-c3cccs3)nc3cnc(OC)nc32)c1`?
Cruzain noTriton: inactive; Cruzain inh Det: inactive

Results for Cc1ccc(C)c(N2CCN(C(=O)CCc3nnc4n(C)c(=O)c5ccccc5n34)CC2)c1 ?
Cruzain noTriton: inactive; Cruzain inh Det: inactive

Results for CCSc1nc(N)c(C#N)c(-c2ccco2)c1C#N ?
Cruzain noTriton: 20µM; Cruzain inh Det: inconclusive

How did COc1ccc(N2C(=O)C(Cl)=C(N3CCN(Cc4ccccc4)CC3)C2=O)cc1 do in these assays?
Cruzain noTriton: inactive; Cruzain inh Det: 17.8µM

Results for Cc1ccc(NCCC(=O)c2ccc(Br)cc2)cc1 ?
Cruzain noTriton: 20µM; Cruzain inh Det: inactive

Results for Cc1ccc(-n2ncc3c(=O)n(Cc4cccc(Cl)c4)cnc32)cc1C ?
Cruzain noTriton: inactive; Cruzain inh Det: inactive

How did CCC(/C=N/Nc1ccc(S(=O)(=O)N2CCCC2)cc1[N+](=O)[O-])CC do in these assays?
Cruzain noTriton: 20µM; Cruzain inh Det: inactive

Results for O=C(CNC(=O)C(c1ccccc1)c1ccccc1)OCC(=O)c1cccs1 ?
Cruzain noTriton: 13µM; Cruzain inh Det: 20µM

Results for CCOc1ccc(NC(=O)Cn2c(=O)n(CCCS(=O)(=O)C3CCCCC3)c(=O)c3ccccc32)cc1 ?
Cruzain noTriton: inactive; Cruzain inh Det: inactive

How did Cc1ccccc1Oc1ncnc2oc(-c3ccccc3)cc12 do in these assays?
Cruzain noTriton: inactive; Cruzain inh Det: inactive

How did COc1ccc(C2c3c(oc4ccc(Cl)cc4c3=O)C(=O)N2CCCN(C)C)cc1OC (configuration not stated) do in these assays?
Cruzain noTriton: inactive; Cruzain inh Det: inactive

How did Cc1ccccc1S(=O)Cc1ccc(C(=O)NCc2ccccc2Cl)o1 (configuration not stated) do in these assays?
Cruzain noTriton: inactive; Cruzain inh Det: inactive

Results for COc1ccccc1NS(=O)(=O)c1ccc(Cl)c(NC(=S)NC(=O)C2CCCC2)c1 ?
Cruzain noTriton: inconclusive; Cruzain inh Det: inactive

Results for Cc1cc(C(=O)CSc2nnnn2-c2ccc(O)cc2)c(C)n1Cc1ccc2c(c1)OCO2 ?
Cruzain noTriton: 16µM; Cruzain inh Det: inactive

How did Cc1cc(/C=C(\C#N)c2nc3ccccc3[nH]2)c(C)n1C do in these assays?
Cruzain noTriton: inconclusive; Cruzain inh Det: inactive

How did CCn1c(=N)c(C(=O)NC)cc2c(=O)n3cccc(C)c3nc21 do in these assays?
Cruzain noTriton: inconclusive; Cruzain inh Det: 14µM

What do the screens show for `Cc1ccc2nc(N3CCN(c4ccc(F)cc4)CC3)c3nnnn3c2c1`?
Cruzain noTriton: inactive; Cruzain inh Det: inactive

Compound activity from PubChem BioAssay.
